# In the library only some 7.3% were active in any assay of this set; here they are far more common.
# RORgamma inh: blocks mouse ROR gamma transcriptional activity; P51450; Drosophila S2 Gal4-RORgamma UAS-luciferase reporter, 20 h; Potency, µM (doses to about 53.6 µM), inactives show top-dose activity change, negative = inhibition, hits mostly inhibitors; 310,000 tested, 5.4% active; note: nearly all actives have a fitted effect of over 60% in size
# Target sequence (P51450 whole entry, looked up, the tested form may be a part): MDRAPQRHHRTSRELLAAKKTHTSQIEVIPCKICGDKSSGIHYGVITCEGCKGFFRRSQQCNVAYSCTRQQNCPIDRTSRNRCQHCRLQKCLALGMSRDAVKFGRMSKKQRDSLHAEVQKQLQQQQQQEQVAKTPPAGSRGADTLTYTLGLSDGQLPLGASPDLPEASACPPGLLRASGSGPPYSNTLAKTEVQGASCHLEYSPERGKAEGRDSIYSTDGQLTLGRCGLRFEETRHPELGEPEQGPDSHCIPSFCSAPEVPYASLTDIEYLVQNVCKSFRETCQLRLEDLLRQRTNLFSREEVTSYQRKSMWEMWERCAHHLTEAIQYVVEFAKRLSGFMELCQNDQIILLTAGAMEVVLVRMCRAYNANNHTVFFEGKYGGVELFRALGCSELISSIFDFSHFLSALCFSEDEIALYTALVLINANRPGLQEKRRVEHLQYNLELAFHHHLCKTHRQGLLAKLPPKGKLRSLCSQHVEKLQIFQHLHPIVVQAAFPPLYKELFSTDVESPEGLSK
#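 Schneider cells (Drosophila), stable Gal4 DBD–ROR gamma + UAS-luc; 1 hr cmpd preincubation; Cu2+ induction 700 uM final; 20 hr ambient; luminescence.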
# VP16 counter: counter-screen for ROR gamma inhibitors: Gal4-VP16 reporter. Drosophila S2 Gal4-VP16 UAS-luciferase, luminescence, 20 h. Potency, µM (doses to about 53.6 µM), for the others: at the top dose activity, negative = inhibition, actives largely listed as inhibitors. 310,000 tested, 3.5% active. AID 2546;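 note: Gal4-VP16 expression switched on by copper sulfate through the metallothionein promoter; nearly all actives have a fitted effect of over 50% in size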
# Tau fluor counter: counter-screen for tau fibril formation inhibitors; tau K18 P301L Alexa594 fluorescence, heparin fibrillization; 280,000 tested, 0.93% active; Potency, µM (highest dose often 57.7 µM), for inactives: top-dose activity change, negative = decrease; note: nearly all actives have a fitted effect of over 55% in size
#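 Human K18 P301L tau (15 uM unlabeled plus 0.24 uM Alexa 594-labeled, final) in 100 mM sodium acetate pH 7 was mixed with compound and 20 uM heparin and incubated 6 hr at 37 C.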
# Tau fibril FP: blocks human tau fibril formation measured by polarization; AID 1468; P10636; K18 P301L tau heparin fibrillization, Alexa594 FP, 6 h; 280,000 tested, 0.39% active; Potency, µM (top dose mostly 57.7 µM), for the others: at the highest dose activity, negative = inhibition, most hits filed as inhibitors; note: nearly all actives have a fitted effect of over 55% in size
# Target sequence (P10636 561-689 P618L limits assumed): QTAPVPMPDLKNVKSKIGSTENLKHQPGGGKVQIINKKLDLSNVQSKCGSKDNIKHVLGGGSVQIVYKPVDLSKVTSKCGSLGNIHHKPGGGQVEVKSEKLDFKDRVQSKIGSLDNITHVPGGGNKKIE
#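 Human tau K18 […] P301L fragment, 15 uM unlabeled plus 0.24 uM Alexa 594-labeled tau (final), with compound and 20 uM heparin in 100 mM sodium acetate pH 7; 6 hr at 37 C, then Alexa 594 FP read.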
# Tau fibril ThT: inhibitors of human tau fibril formation, thioflavin T binding. P10636. recombinant tau K18 P301L (four-repeat tau fragment), heparin-induced fibrillization, ThT fluorescence. Potency, µM (top dose mostly 57.4 µM), for the others: at the top dose activity, negative = inhibition, usual class: inhibitors. 270,000 tested, 2.1% active; note: nearly all actives have a fitted effect of over 55% in size
#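 In this qHTS, human K18 P301L tau is incubated with compound and heparin for 6 hr at 37 C, and Thioflavin T fluorescence then reports fibril load.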
# The depositor's hits bear a star; u = inconclusive; x = no result shown; [ ] = remark or other dose. Calls come from the whole dose curve; as a rule, active = well fitted curve in the direction sought with a large enough effect; inconclusive = small, poorly fitted or top-dose-only effect, or another doubt; inactive = no such curve, though single readings can be large; an effect the other way counts as inactive or inconclusive. % is set by controls: 0 for no effect and ±100 for the full control effect; potency is the fitted concentration of half-maximal effect.
SMILES,RORgamma inh,VP16 counter,Tau fluor counter,Tau fibril FP,Tau fibril ThT
C/C(=N\NC(=O)c1nnn(-c2nonc2N)c1CN(C)c1ccccc1)c1cccnc1,-1%,-7%,x,x,x
Oc1ccc(Br)cc1C=Nc1ccc(Cl)cc1,-38%,4%,-5%,-4%,-5%
Cc1ccccc1NN=Nc1nc2c([nH]1)c(=O)n(C)c(=O)n2C,-6%,u,-8%,-10%,u
CN(C)C1(CNC(=O)C2CCC(=O)N(CCc3ccc(Cl)cc3)C2)CCCCC1 (configuration not stated),-4%,-9%,x,x,x
COC(=O)c1c(NC(=O)COc2ccc(C)cc2Br)sc2c1CCCC2,x,x,-4%,-4%,-6%
CCOC(=O)Cc1ccc(NC(=O)n2ncc3cc(Cl)ccc32)cc1,x,x,-15%,7%,u
CC(C)(C)c1ccc(S(=O)(=O)c2cnc(SCC(=O)Nc3ccc4c(c3)OCCO4)[nH]c2=O)cc1,x,x,-13%,0%,u
CCOC(=O)c1cccc(NC(=O)c2oc3c(c2C)-c2nn(CC)cc2CC3)c1,x,x,u,6%,-8%
O=C(N/N=C/c1ccc([N+](=O)[O-])o1)c1cc(-c2ccncc2)nc2ccccc12,-19%,-14%,u,14%,u
CCc1cccc(C)c1NC(=S)N(CCOC)C(C)c1ccco1 (configuration not stated),10µM*,0%,-9%,-8%,-3%
Cc1ccccc1C(=O)NCC(c1cccnc1)N1CCc2ccccc21 (configuration not stated),x,x,-16%,-12%,-5%
COc1ccc(NC(=S)N/N=C/c2cccn2Cc2ccccc2F)cc1,0.28µM*,1.4µM*,-20%,8%,-13%
O=C(NC1CCCC1)c1ccc2c(=O)n(Cc3ccccc3)c(SCc3cccc(F)c3)nc2c1,x,x,-14%,-10%,-6%
Cc1c(Cl)cccc1NC(=S)Nc1ccccn1,1µM*,u,-5%,-3%,-5%
Cc1nc2cccnc2n1C1CCN(S(C)(=O)=O)CC1,x,x,3%,2%,-3%
CCCCC/C=C\C[C@@H](O)/C=C/C=C/C=C/[C@@H](O)CCCC(=O)O,10%,2%,0%,7%,2%
COc1c(C(=O)NCCSC(C)(C)C)ccc2ccccc12,2.2µM*,0%,-2%,7%,-4%
O/N=C/c1ccc2cccc(OCc3ccccc3)c2n1,-1%,0%,x,x,x
CCNc1sc(C(=O)c2cccs2)c(N)c1-c1nc2ccccc2s1,u,7.9µM*,u,-4%,8.9µM*
CCOC(=O)N1CCc2c(sc3c2c(=O)n(CCc2ccccc2)c(=O)n3Cc2ccc(F)cc2)C1,x,x,-14%,-13%,-8%
COc1ccccc1CNc1ncnc2onc(-c3ccc(Cl)cc3)c12,x,x,-19%,-9%,-13%
O=C(CCCOc1ccccc1)NC(=S)Nc1ccccc1,10µM*,u,-21%,-4%,-17%
CCCCN(C)CC(O)Cn1cc(/C=C/C(=O)c2ccc(Br)cc2)c2ccccc21 (configuration not stated),x,x,u,10%,20µM*
COc1ccc(/C=C2\N=C(SC)SC2=O)cc1OC,-15%,-18%,-12%,0%,u
Cc1ccc2c(Cl)cc(Cl)c(OCC(=O)NC3CCS(=O)(=O)C3)c2n1 (configuration not stated),8.9µM*,11µM*,-4%,-10%,-4%
SMILES,RORgamma inh,VP16 counter,Tau fluor counter,Tau fibril FP,Tau fibril ThT
CCOc1ccc(-c2nc(=S)[nH][nH]2)cc1,5µM*,22µM*,-10%,1%,-16%
O=C(NC1CCCN(CCc2ccccc2)C1)C1CCCC1 (configuration not stated),-29%,1%,x,x,x
COc1cccc2c1C(=O)c1c(O)c3c(c(O)c1C2=O)C[C@](O)(C(=O)CO)C[C@@H]3O[C@H]1C[C@H](N)[C@@H](O)[C@H](C)O1,-4%[10 µM],0%,x,x,x
CC(C)C(NS(=O)(=O)c1ccc2c(c1)oc(=O)n2C)C(=O)NCc1ccccc1 (configuration not stated),x,x,-1%,-4%,9%
CCCCCCn1nc(C(=O)Nc2nc3c(s2)CCCC3)c2ccccc2c1=O,10µM*,-21%,-21%,u,u
Cc1cccc(NC(=O)C(=O)NNC(=O)c2ccc(C(C)(C)C)cc2)c1,u,10µM*,x,x,x
COc1ccc2c(c1)CC/C(=C\Nc1ccc3c(c1)OCO3)C2=O,u,3%,14µM*[quencher],u,1.3µM*
COc1ccc(Cl)cc1/C=N/NC(=O)c1c(-c2ccccc2)noc1C,u,-14%,x,x,x
NC(=S)Cc1nc(-c2ccc(Cl)cc2)cs1,5µM*,u,u,u,16µM*
CC(C)c1ccc(/C=N/Nc2ccc(C(=O)O)cc2)cc1,u,0.25µM*,-13%,8%,u
CCOC(=O)CSc1nnc(NC(=O)c2ccc3c(c2)OCO3)s1,11µM*,16µM*,x,x,x
CN(CC(=O)Nc1ccc(F)cc1F)S(=O)(=O)c1ccc(C(=O)N2CCOCC2)s1,x,x,-8%,-2%,-6%
Oc1c(CN2CCN(c3ccccn3)CC2)cc(Cl)c2cccnc12,0.45µM*,u,-19%,8%,u
CCN(CC)S(=O)(=O)c1cccc(NC(=O)C2SC(=Nc3ccc(C)cc3C)C(C(=O)NCC3CCCO3)=C2N)c1 (configuration not stated),30%,1%,13µM*[quencher],u,-14%
S=c1[nH]nc(C2CCCCC2)n1/N=C/C=C/c1ccccc1,0.89µM*,6.3µM*,-12%,3%,-17%
COc1ccc(S(=O)(=O)N(C(=O)c2ccco2)c2cc3sc(=O)oc3c3ccccc23)cc1,u,u,u,20µM*,13µM*
CCOC(=O)c1sc(Nc2nc3cc4c(cc3s2)OCO4)cc1C,5µM*,6.3µM*,4.5µM*[quencher],-2%,u
O=C(NC(Nc1nc2ccc([N+](=O)[O-])cc2s1)(C(F)(F)F)C(F)(F)F)c1cccnc1,u,6.3µM*,-7%,2%,-15%
COc1ccc(-c2csc(-n3ncc(-c4ccccn4)c3N)n2)cc1,-20%,13%,-3%,3%,-13%
O=C(N/N=C/c1cc([N+](=O)[O-])ccc1O)c1c[nH]c2ccccc12,5µM*,u,u,10%,x
Cc1ccc(-n2ncc3c(NNC(=O)Cc4ccccc4)ncnc32)cc1,13µM*,u,-15%,-6%,u
CC(C)(C)c1csc(NNC(=O)c2ccc(Cl)cc2)n1,0.45µM*,7.1µM*,-13%,-3%,x
CN(C)c1ccc(C2NCCS2)cc1 (configuration not stated),0%,-4%,-15%,u,28µM*
CC(Oc1cccc(Cl)c1)C(=O)Nc1ccncc1 (configuration not stated),u,13µM*,0%,7%,11%
